# Experimental data reported in PubChem BioAssay (NCATS).
# Several values for one entry are separate records, joined by “and”; a condition that tells them apart may be missing. Identical values can stand only once. Records with an inconclusive call do not appear. Activity calls are given as the source filed them. Unless noted, calls follow the shape of the full dose curve.
# Assays:
# [1] = qHTS drug screen for cell cycle checkpoint inhibitors in PARPi-resistant BRCA-mutant ovarian cancer cell lines. (AID 1963452); settings: PEO1/OlaR viability, CellTiter-Glo luminescence, 96 h; for Z-AUC: stronger effect = lower value; also: potency is read from the fitted curve at half-maximal effect
# In short: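 PEO1, PEO4 and PEO1/OlaR ovarian cancer cells, 600 per well, exposed 96 h at 37C to a dilution series. Viability read by CellTiter-Glo luminescence, normalized to DMSO and empty wells; activity summarized as Z-AUC.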
# [2] = qHTS profiling for inhibitors of Plasmodium falciparum proliferation (AID 504749; active = well fitted inhibition curve with a large enough effect;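 also: 0% = DMSO vehicle and full inhibition = artemisinin control; nearly all actives have a fitted effect of over 60% in size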); settings: P. falciparum in erythrocytes, SYBR Green DNA, 72 h, at 28.7 µM (top of the series)
# In short: (§1)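 Three-day growth assay of blood-stage parasites in erythrocytes (0.3% parasitemia, 2.5% hematocrit) at 37 C, 5% CO2, quantified by SYBR Green DNA staining after overnight detergent lysis.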
# 3D7 = test: as above; settings: P. falciparum in erythrocytes, SYBR Green DNA, 72 h; series mostly up to 28.7 µM
# In short: as §1
# 7G8 = test: as above; settings: P. falciparum in erythrocytes, SYBR Green DNA, 72 h; series mostly up to 28.7 µM
# In short: as §1
# AA1029 = test: as above; settings: P. falciparum in erythrocytes, SYBR Green DNA, 72 h; series mostly up to 28.7 µM
# In short: as §1
# AS120 = test: as above; settings: P. falciparum in erythrocytes, SYBR Green DNA, 72 h; series mostly up to 28.7 µM
# In short: as §1
# ATS189 = test: as above; settings: P. falciparum in erythrocytes, SYBR Green DNA, 72 h; series mostly up to 28.7 µM
# In short: as §1
# C2A = test: as above; settings: P. falciparum in erythrocytes, SYBR Green DNA, 72 h; series mostly up to 28.7 µM
# In short: as §1
# CP185 = test: as above; settings: P. falciparum in erythrocytes, SYBR Green DNA, 72 h; series mostly up to 28.7 µM
# In short: as §1
# CP191 = test: as above; settings: P. falciparum in erythrocytes, SYBR Green DNA, 72 h; series mostly up to 28.7 µM
# In short: as §1
# CP192 = test: as above; settings: P. falciparum in erythrocytes, SYBR Green DNA, 72 h; series mostly up to 28.7 µM
# In short: as §1
# CP194 = test: as above; settings: P. falciparum in erythrocytes, SYBR Green DNA, 72 h; series mostly up to 28.7 µM
# In short: as §1
# CP201 = test: as above; settings: P. falciparum in erythrocytes, SYBR Green DNA, 72 h; series mostly up to 28.7 µM
# In short: as §1
# CP203 = test: as above; settings: P. falciparum in erythrocytes, SYBR Green DNA, 72 h; series mostly up to 28.7 µM
# In short: as §1
# CP211 = test: as above; settings: P. falciparum in erythrocytes, SYBR Green DNA, 72 h; series mostly up to 28.7 µM
# In short: as §1
# CP217 = test: as above; settings: P. falciparum in erythrocytes, SYBR Green DNA, 72 h; series mostly up to 28.7 µM
# In short: as §1
# [3] = measured here: PEO1 parental Z-AUC
smiles,measurement,setting,value
C[C@H](Nc1ncnc2nc[nH]c12)c1cc2cccc(Cl)c2c(=O)n1-c1ccccc1,Z-AUC,[1],-0.68 (inactive) and -0.929 (inactive)
same,Z-AUC,[1]; [3],0.702 and -0.975
same,Z-AUC,[1]; measured here: PEO4 Z-AUC,0.729 and -0.588
CC(=O)N1CCN(CCOc2ccc(C3CCN(C4=Nn5c(nnc5C(F)(F)F)CC4)CC3)cc2)CC1,Z-AUC,[1],-0.519 (inactive)
same,Z-AUC,[1]; [3],-0.781
same,Z-AUC,[1]; measured here: PEO4 Z-AUC,-0.776
COc1cc(N2CCC(N)CC2)ccc1Nc1ncc(Cl)c(-c2c[nH]c3ccccc23)n1,Z-AUC,[1],-1.17 (inactive)
same,Z-AUC,[1]; [3],-1.5
same,Z-AUC,[1]; measured here: PEO4 Z-AUC,-2.07
CCCc1cc(C)[nH]c(=O)c1CNC(=O)c1cc(-c2ccnc(N3CCN(C)CC3)c2)cc2c1cnn2C(C)C,Z-AUC,[1],-1.33 (inactive)
same,Z-AUC,[1]; [3],-1.11
same,Z-AUC,[1]; measured here: PEO4 Z-AUC,-1.01
COc1cc(OC)c2c(=O)[nH]c(-c3cc(C)c(OCCO)c(C)c3)nc2c1,Z-AUC,[1],1.34 (inactive)
same,Z-AUC,[1]; [3],1.31
same,Z-AUC,[1]; measured here: PEO4 Z-AUC,1.15
N#Cc1ccnc(Nc2cc(C3CCN(C4COC4)CC3)cc(N3CCC(F)(F)C3)n2)c1,Z-AUC,[1],-0.647 (inactive)
same,Z-AUC,[1]; [3],-0.398
same,Z-AUC,[1]; measured here: PEO4 Z-AUC,0.109
Cc1cc(N2CCOCC2)ccc1Nc1nc(NC2CCCCC2)c2[nH]cnc2n1,Z-AUC,[1],-0.0672 (inactive)
same,Z-AUC,[1]; [3],-0.748
same,Z-AUC,[1]; measured here: PEO4 Z-AUC,-0.826
COc1cccc(-c2cc(F)ccc2C2Cc3nc(N)nc(C)c3C(=O)N2)n1 (configuration not stated),Z-AUC,[1],-1.35 (inactive)
same,Z-AUC,[1]; [3],-1.35
same,Z-AUC,[1]; measured here: PEO4 Z-AUC,-0.552
CCc1cc(C(N)=O)ccc1-n1nc(C(C)C)c2c(-n3cnc(-c4cnn(C)c4)c3)ccnc21,Z-AUC,[1],-0.734 (inactive)
same,Z-AUC,[1]; [3],-1.82
same,Z-AUC,[1]; measured here: PEO4 Z-AUC,-1.2
Cn1cc(-c2ccc(S(=O)(=O)n3ccc(/C=C/C(=O)Nc4ccccc4N)c3)cc2)cn1,Z-AUC,[1],0.896 (inactive)
same,Z-AUC,[1]; [3],1.17
same,Z-AUC,[1]; measured here: PEO4 Z-AUC,0.999
NCC1CCN(c2nccc(-c3ccc4ccccc4c3)n2)CC1,Z-AUC,[1],-1.15 (inactive)
same,Z-AUC,[1]; [3],0.563
same,Z-AUC,[1]; measured here: PEO4 Z-AUC,-0.738
Cn1ncc(Cl)c1-c1cc(C(=O)N[C@H](CN)Cc2ccc(F)c(F)c2)sc1Cl,Z-AUC,[1],0.188 (inactive)
same,Z-AUC,[1]; [3],0.381
same,Z-AUC,[1]; measured here: PEO4 Z-AUC,-0.0194
COC(=O)N1CC2(CC2)C[C@H](C(=O)NO)[C@H]1C(=O)N1CCN(c2ccccc2)CC1,Z-AUC,[1],-0.244 (inactive)
same,Z-AUC,[1]; [3],-0.0786
same,Z-AUC,[1]; measured here: PEO4 Z-AUC,0.341
O=C1Nc2nc(-c3c(O)cccc3OCC3CC3)cc([C@@H]3CCCNC3)c2CO1,Z-AUC,[1],0.934 (inactive)
same,Z-AUC,[1]; [3],0.63
same,Z-AUC,[1]; measured here: PEO4 Z-AUC,0.451
Cc1nnc(C[C@@H]2C=C(c3ccc(Cl)cc3)c3ccccc3-n3c(C)nnc32)o1,Z-AUC,[1],0.965 (inactive)
same,Z-AUC,[1]; [3],0.533
same,Z-AUC,[1]; measured here: PEO4 Z-AUC,0.589
CCCOc1ccc2nc(NC(=O)OC)sc2c1,"activity, negative = inhibition",[2]; parasite line A,-2.17% (inactive)
same,"activity, negative = inhibition",[2]; parasite line B,4.31% (inactive)
same,Potency,3D7,inactive
same,Potency,7G8,inactive
same,Potency,AA1029,inactive
same,Potency,AS120,inactive
same,Potency,ATS189,inactive
same,Potency,C2A,inactive
same,Potency,CP185,inactive
same,Potency,CP191,inactive
same,Potency,CP192,inactive
same,Potency,CP194,inactive
same,Potency,CP201,inactive
same,Potency,CP203,inactive
same,Potency,CP211,inactive
same,Potency,CP217,inactive
Cn1ncc(Cl)c1-c1cc(C(=O)NC(CN)Cc2ccc(F)c(F)c2)oc1Cl (configuration not stated),Z-AUC,[1],0.713 (inactive)
same,Z-AUC,[1]; [3],0.319
same,Z-AUC,[1]; measured here: PEO4 Z-AUC,0.353
O=C(NC[C@H](O)CN1CCc2ccccc2C1)c1ccnc(NC2CCC2)c1,Z-AUC,[1],-0.571 (inactive)
same,Z-AUC,[1]; [3],-0.416
same,Z-AUC,[1]; measured here: PEO4 Z-AUC,-0.212
CC(C)(C)Sc1c(CC(C)(C)C(=O)O)n(Cc2ccc(Cl)cc2)c2ccc(OCc3ccc4ccccc4n3)cc12,Z-AUC,[1],1.37 (inactive)
same,Z-AUC,[1]; [3],0.865
same,Z-AUC,[1]; measured here: PEO4 Z-AUC,0.962
FC(F)(F)c1ccc(/C=C/c2nc(COc3ccc(CCCCn4ccnn4)cc3)co2)cc1,Potency,[1],195 nM (active)
same,Z-AUC,[1]; [3],-3.45
same,Z-AUC,[1]; measured here: PEO4 Z-AUC,-2.45
C[C@@H](c1ccc2nccn2c1)n1nnc2ncc(-c3cnn(C)c3)nc21,Z-AUC,[1],-0.155 (inactive)
same,Z-AUC,[1]; [3],-0.0646
same,Z-AUC,[1]; measured here: PEO4 Z-AUC,-0.199
Fc1ccc(-c2nc(-c3ccccc3F)[nH]c2-c2ccncc2)cc1,Z-AUC,[1],0.595 (inactive)
same,Z-AUC,[1]; [3],-0.0932
same,Z-AUC,[1]; measured here: PEO4 Z-AUC,0.278
CC[C@@H](C)Nc1cc(C(=O)NC2CC3CC[C@@H](C2)N3c2ccc(C(=O)C3CC3)cn2)c(C)cc1C(N)=O (some centres not stated),Potency,[1],219 nM (active)
same,Z-AUC,[1]; [3],-1.88
same,Z-AUC,[1]; measured here: PEO4 Z-AUC,-1.25
C=CC(=O)Nc1ccc2ncnc(Nc3cccc(Br)c3)c2c1,Z-AUC,[1],-0.896 (inactive)
same,Z-AUC,[1]; [3],-1.05
same,Z-AUC,[1]; measured here: PEO4 Z-AUC,-0.968
CC(C)(CNC(=O)c1cccc(-c2noc(C(F)(F)F)n2)c1)c1coc(-c2ccccc2)n1,Z-AUC,[1],0.0442 (inactive)
same,Z-AUC,[1]; [3],0.732
same,Z-AUC,[1]; measured here: PEO4 Z-AUC,0.975
CN1CCN(c2ccc(OC(F)(F)F)c(Nc3ncc4c(n3)-c3c(c(C(N)=O)nn3CCO)CC4)c2)CC1,Z-AUC,[1],-0.858 (inactive)
same,Z-AUC,[1]; [3],-1.94
same,Z-AUC,[1]; measured here: PEO4 Z-AUC,-1.88
Nc1nccc(-c2c(-c3ccc(F)cc3)ncn2C2CCCCC2)n1,Z-AUC,[1],-0.78 (inactive)
same,Z-AUC,[1]; [3],1.09
same,Z-AUC,[1]; measured here: PEO4 Z-AUC,0.204
CCOc1cc(C(C)(C)C)ccc1C1=N[C@@](C)(c2ccc(Cl)cc2)[C@@](C)(c2ccc(Cl)cc2)N1C(=O)N1CCN(CC(=O)N2CCOCC2)CC1,Z-AUC,[1],-0.291 (inactive)
same,Z-AUC,[1]; [3],0.35
same,Z-AUC,[1]; measured here: PEO4 Z-AUC,0.188
